Assay [1] is described as follows: NFAT Signaling Pathway (AID 444; active = well fitted curve in either direction with a large enough effect, not every such curve was filed as active;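 also: carbachol stimulus at about its EC50 of 1 µM final; % is scaled to controls: 0 for no effect and ±100 for the full control effect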). The following applies: Jurkat NFAT-bla M1, carbachol, beta-lactamase ratio, 5 h; at 38 µM (top of the series). In short, it runs like this:
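Read-out: CCF4 FRET ratio (460 nm/530 nm) after 1 h RT dye loading, used for %activity and AC50 from titration series. Cells: Jurkat NFAT-β-lactamase/M1 line, treated with compound plus 1 uM carbachol for 5 h, 37 °C.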

Assay [2] can be described thus: Stat Signaling Pathway (AID 446; active = well fitted curve in either direction with a large enough effect, not every such curve was filed as active;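 also: ME-180 cervical cancer cells given 40 pM IL-6 alongside compound; SIE-controlled beta-lactamase reporter measured as 460/530 nm FRET emission ratio; % is scaled to controls: 0 for no effect and ±100 for the full control effect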). The settings on record: ME-180 (cervical carcinoma) SIE beta-lactamase reporter, IL-6 stimulated, 5 h; series mostly up to 38 µM. The method in brief:
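IL-6/STAT signaling read in ME-180 cells via an SIE beta-lactamase reporter. Stimulus was 40 pM IL-6 (its AC50) for 5 hrs, so both activation and inhibition register.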

Assay [3] addresses Glucocorticoid receptor (Homo sapiens) (UniProt P04150). Kind of assay: GR-GFP Redistribution (AID 450;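 active = compounds whose dose series gives a full or clear partial fitted curve of increased nuclear translocation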; also: potency is read from the fitted curve at half-maximal effect). The settings on record: U2OS GR-GFP nuclear translocation, laser cytometry, 2 h.
For assay [4], the target named is Mitogen-activated protein kinase 10 (Mus musculus) (UniProt Q61831). Kind of assay: JNK3 AlphaScreen Assay (AID 530; active = well fitted curve in either direction with a large enough effect, not every such curve was filed as active;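 also: kinase came from lysate of stimulated human HepG2 cells; signal reports phosphorylation of biotinylated GST-cJun 1-79 at Ser73 with 10 µM ATP; % is scaled to controls: 0 for no effect and ±100 for the full control effect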). The following applies: JNK3 lysate, c-Jun phosphorylation; series mostly up to 57.1 µM. In short, it runs like this: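 Compound titrations were preincubated 15 minutes at room temperature with substrate, antibody and pre-activated JNK3-containing HepG2 lysate. Reactions were started with 10 uM ATP and stopped with EDTA-containing bead buffer for AlphaScreen detection.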

Assay [5] deals with 3',5'-cyclic-AMP phosphodiesterase 4B (Homo sapiens) (UniProt Q07343). As to the kind of experiment: qHTS Assay for Inhibitors of PDE-IV (AID 607; active = well fitted activation curve with a large enough effect in the main read-out, with a control signal flat, not every such curve was filed as active; also: % of control where 0% means no effect). The following applies: HEK293 ACTOne CNG channel cells, membrane potential fluorescence; series mostly up to 22.9 µM. The method in brief:
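Live HEK293 cells with a modified cyclic nucleotide-gated (CNG) channel report intracellular cAMP via membrane-potential dye fluorescence (ex 535/em 590 nm). Endogenous PDE-IV was targeted. Compounds were tested at up to 22.9 uM final; RO 20-1724 100 uM served as control.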
For orientation: Quantitative high-throughput screening tests each substance at several concentrations.

Assay [6] has as its target Guanine nucleotide-binding protein G(i) subunit alpha-1 (Homo sapiens) (UniProt P63096). As to the kind of experiment: qHTS Assay for Inhibitors of RGS12 GoLoco Motif Activity (Green Fluorophore) (AID 879).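 Also: 0% = labeled peptide with Gαi1 and full inhibition = labeled peptide alone without protein; negative values mean loss of peptide binding seen as reduced polarization.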 The settings on record: Galphai1/FITC-RGS12 GoLoco peptide, fluorescence polarization; series mostly up to 57.1 µM. The method in brief: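 Fluorescence polarization assay: 50 nM Gαi1 with 10 nM FITC-labeled RGS12 GoLoco peptide in 10 mM Tris pH 7.5, 150 mM NaCl, 0.1 mM GDP, 0.05% NP40, 10 min at room temperature with compound.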

The target of assay [7] is Muscarinic acetylcholine receptor M1 (Rattus norvegicus) (UniProt P08482). As to the kind of experiment: qHTS Assay for Antagonists of Acetylcholine Muscarinic M1 Receptor: Measurement of IP-One Response (AID 944). Also: nearly all actives have a fitted effect of over 75% in size. The settings on record: CHO-M1 cells, IP-One HTRF, antagonist mode; series mostly up to 46.1 µM. The method in brief:
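M1-CHO (rat), 2000 cells/well, overnight recovery; cpd 10 min; carbachol EC80 (200 nM), 30 min, HEPES buffer + 50 mM LiCl pH 7.4; IP-One HTRF, Ex 337, Em 620/665 nm.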

In assay [8] the target is Pyruvate kinase (Leishmania mexicana) (UniProt Q27686). As to the kind of experiment: qHTS Validation Assay for Inhibitors of Leishmania Mexicana Pyruvate Kinase (AID 945).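 Also: 0% = DMSO only neutral control wells.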 The settings on record: purified L. mexicana pyruvate kinase, enzyme activity, E451W mutant enzyme; series mostly up to 57.5 µM. In short, it runs like this: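 Mutant LmPYK (E451W), 0.2 nM, plus 0.5 mM PEP and 0.1 mM ADP in 50 mM imidazole pH 7.2 containing 0.01% Tween 20 and 0.05% BSA. Incubated 1 h at room temperature; luminescence via PKLight, normalized to DMSO.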
Pyruvate kinase (Leishmania mexicana), sequence (Q27686 2-499 E452W): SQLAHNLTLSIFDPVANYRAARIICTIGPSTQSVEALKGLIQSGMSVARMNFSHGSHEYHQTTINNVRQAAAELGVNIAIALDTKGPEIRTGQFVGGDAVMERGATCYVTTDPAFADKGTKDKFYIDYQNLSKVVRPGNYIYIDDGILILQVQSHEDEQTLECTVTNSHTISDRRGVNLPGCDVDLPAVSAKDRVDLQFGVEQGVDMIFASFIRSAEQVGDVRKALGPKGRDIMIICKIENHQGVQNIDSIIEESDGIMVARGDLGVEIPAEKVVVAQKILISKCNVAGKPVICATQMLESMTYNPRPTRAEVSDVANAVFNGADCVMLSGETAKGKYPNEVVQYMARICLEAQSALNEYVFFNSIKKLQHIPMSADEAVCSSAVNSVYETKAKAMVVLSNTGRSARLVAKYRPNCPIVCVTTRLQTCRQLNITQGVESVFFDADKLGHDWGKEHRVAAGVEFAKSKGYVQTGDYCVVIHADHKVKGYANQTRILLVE

Assay [9] has as its target Pyruvate kinase PKM (Homo sapiens) (UniProt P14618). As to the kind of experiment: qHTS Assay for Activators of Human Muscle Pyruvate Kinase (AID 954; active = well fitted curve in the direction sought with a large enough effect, not every such curve was filed as active;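 also: 0% = uninhibited enzyme and -100% = no enzyme or full thiadiazolimine inhibition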). The settings on record: purified human muscle pyruvate kinase, luciferase-coupled luminescence, 1 h; series mostly up to 57.5 µM. In short, it runs like this:
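Enzyme was run at intermediate activity so both inhibitors and activators could be detected. ATP formed from ADP and PEP by 0.1 nM human PKM2 during a 1 h room-temperature incubation was quantified by coupled luciferase luminescence.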

In assay [10] the target is Alpha-galactosidase (Coffea arabica) (UniProt Q42656). As to the kind of experiment: Counterscreen for Glucocerebrosidase Inhibitors: qHTS Assay for Coffee Bean alpha-Galactosidase at pH 4.5 (AID 957).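 Also: plate controls were enzyme alone for no effect and no enzyme for full effect.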 The settings on record: purified coffee bean alpha-galactosidase, fluorogenic substrate; series mostly up to 76.9 µM. The method in brief:
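Coffee bean alpha-galactosidase 2 nM, substrate 4-MU-alpha-Gal 80 uM, pH 4.5 citrate/Tween-20, 20 min RT. Cpd titration 0.7 nM–77 uM. Stop pH 10, fluorescence 365/440 nm; Hill-equation AC50.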
On the technique in general: The purpose of a counterscreen is to sort out artefacts and off-target activity.

In assay [11] the target is Alpha-galactosidase A (Homo sapiens) (UniProt P06280). Kind of assay: Counterscreen for Glucocerebrosidase Inhibitors: qHTS Assay for Human alpha-Galactosidase at pH 4.5 (AID 992). Also: 0% is about no effect. The settings on record: purified enzyme, fluorogenic substrate; series mostly up to 76.9 µM. The method in brief:
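Read-out is 4-methylumbelliferone fluorescence (365 nm excitation, 440 nm emission) after a pH 10 NaOH/glycine stop. Reactions held 2 nM enzyme and 80 uM substrate at pH 4.5 for 20 min at room temperature.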

Assay [12] deals with alpha-glucosidase (Oryza sativa, rice) (UniProt Q653V4). Kind of assay: Counterscreen for Glucocerebrosidase Inhibitors: qHTS Assay for Rice alpha-Glucosidase at pH 5.0 (AID 997).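 Also: 0% = full activity with enzyme and -100% = basal without enzyme.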 The settings on record: rice alpha-glucosidase enzyme activity; series mostly up to 76.9 µM. The method in brief: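 Rice alpha-glucosidase (4 nM final) with 400 uM 4-methylumbelliferyl-alpha-D-glucopyranoside in citrate buffer pH 5.0, 20 min at room temperature, stopped at pH 10; fluorescence 365/440 nm, compounds 0.7 nM–77 uM, AC50 from Hill fits.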

The target in assay [13] is Alpha-galactosidase (Coffea arabica) (UniProt Q42656). As to the kind of experiment: Counterscreen for Glucocerebrosidase Inhibitors: qHTS Assay for Coffee Bean alpha-Galactosidase at pH 5.9 (AID 998).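 Also: plate controls were uninhibited enzyme for no effect and no-enzyme basal signal for full effect.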 The settings on record: coffee bean alpha-galactosidase enzyme assay; series mostly up to 76.9 µM. In short, it runs like this: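 Compounds were titrated from 0.7 nM to 77 uM against green coffee bean alpha-galactosidase (2 nM) using 80 uM fluorogenic 4-methylumbelliferyl substrate. After 20 min at room temperature, reactions were stopped at pH 10 and read by fluorescence.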
Alpha-galactosidase (Coffea arabica), sequence (Q42656 whole entry, looked up): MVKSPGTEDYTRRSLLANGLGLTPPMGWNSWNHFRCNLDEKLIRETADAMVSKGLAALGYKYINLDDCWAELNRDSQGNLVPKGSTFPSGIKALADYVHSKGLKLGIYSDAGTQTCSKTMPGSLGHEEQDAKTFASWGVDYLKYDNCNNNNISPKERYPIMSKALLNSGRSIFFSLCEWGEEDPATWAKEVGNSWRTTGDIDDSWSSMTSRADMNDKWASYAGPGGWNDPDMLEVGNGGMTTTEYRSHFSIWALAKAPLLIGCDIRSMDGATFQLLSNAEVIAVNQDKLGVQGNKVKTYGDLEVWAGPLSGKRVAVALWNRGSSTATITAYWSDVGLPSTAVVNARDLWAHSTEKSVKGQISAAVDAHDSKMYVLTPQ

Assay [14] can be described thus: qHTS Assay for Lipid Storage Modulators (AID 1519; calls by dose curve). The settings on record: Drosophila S3 cells, BODIPY lipid droplet/cell ratio, laser cytometry, cells loaded with oleic acid; for activity change, negative = inhibition: at 57.5 µM (top of the series). In short, it runs like this: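 Cells seeded at 5,000 per well were treated with compounds over a concentration series and loaded with oleic acid (400 uM, as added). Lipid droplet fluorescence (488 nm excitation, 500-530 nm channel) was read by laser-scanning cytometry and normalized to 20 uM Triacsin C.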

The test system of assay [15] is Zika virus NS2B-NS3 protease. As to the kind of experiment: Primary screen GU AMC qHTS for Zika virus inhibitors (AID 1347154).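 Also: 0% = no-inhibitor control and -100% = no-enzyme control; nearly all actives have a fitted effect of over 70% in size.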 The settings on record: Zika NS2B-NS3 unlinked protease, AMC fluorogenic substrate; series mostly up to 54.1 µM. The method in brief:
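Fluorogenic AMC-substrate cleavage by noncovalent NS2B-NS3 protease complex (25 nM, pH 8.0 Tris buffer with Tween 20) followed for 15 minutes at room temperature (~20% conversion). Percent inhibition from ex340/em450 signal change, fitted by 4-parameter Hill equation.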

Assay [16] in a line: Primary qHTS for small molecule stabilizers of the endoplasmic reticulum resident proteome: Secreted ER Calcium Modulated Protein (SERCaMP) assay (AID 1508630). Also: % is scaled to controls: 0 for no effect and ±100 for the full control effect. The settings on record: SH-SY5Y GLuc-SERCaMP (Gaussia luciferase released on ER calcium loss) secretion, thapsigargin, luminescence; series mostly up to 38.4 µM. The method in brief:
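GLuc-SERCaMP-expressing SH-SY5Y cells, pretreated 16 h with compound, are challenged with thapsigargin to empty ER calcium stores; after 4 h, coelenterazine is added directly to the medium and luminescence is imaged.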

The target of assay [17] is Cytochrome P450 1A2 (Homo sapiens) (UniProt P05177). As to the kind of experiment: p450-cyp1a2 (AID 410; calls by dose curve;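 also: -100% = full effect of reference inhibitor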). The settings on record: recombinant CYP1A2, luciferin-ME demethylation, luminescence; series mostly up to 57 µM. The method in brief: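 Luminescent readout of luciferin formed from Luciferin-ME by human CYP1A2; data normalized against complete inhibition by 57 uM furafylline. Enzyme 20nM, substrate 100uM at Km, 100mM KPO4 buffer, 60 min reaction at room temperature.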
Cytochrome P450 1A2 (Homo sapiens), sequence (P05177 whole entry, looked up): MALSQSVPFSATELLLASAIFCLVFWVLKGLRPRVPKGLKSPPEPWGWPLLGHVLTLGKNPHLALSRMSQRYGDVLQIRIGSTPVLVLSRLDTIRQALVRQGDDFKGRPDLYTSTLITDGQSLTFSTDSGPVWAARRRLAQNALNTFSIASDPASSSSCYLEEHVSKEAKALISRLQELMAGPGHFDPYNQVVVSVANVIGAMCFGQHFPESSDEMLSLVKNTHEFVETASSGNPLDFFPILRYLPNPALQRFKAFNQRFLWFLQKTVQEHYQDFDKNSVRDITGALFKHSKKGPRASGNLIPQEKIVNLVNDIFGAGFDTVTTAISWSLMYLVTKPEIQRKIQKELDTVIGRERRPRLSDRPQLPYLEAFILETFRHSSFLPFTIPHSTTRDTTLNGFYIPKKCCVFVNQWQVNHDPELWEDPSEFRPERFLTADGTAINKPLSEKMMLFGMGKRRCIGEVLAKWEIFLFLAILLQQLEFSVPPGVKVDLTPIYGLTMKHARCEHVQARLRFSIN

The target in assay [18] is Ubiquitin carboxyl-terminal hydrolase 1 (Homo sapiens) (UniProt O94782). Kind of assay: Inhibitors of USP1/UAF1: Pilot qHTS (AID 504865).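 Also: rhodamine fluorescence freed from ubiquitin-rhodamine substrate followed over time; top concentration of the series differs between compounds; % is scaled to controls: 0 for no effect and ±100 for the full control effect; nearly all actives have a fitted effect of over 35% in size.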 The settings on record: purified USP1/UAF1, Ub-rhodamine cleavage fluorescence; series mostly up to 114 µM. The method in brief:
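Deubiquitinase activity followed as kinetic rhodamine fluorescence release from 150 nM Ub-Rho. 1 nM USP1/UAF1 with compound, after 15 min room-temperature preincubation, in HEPES pH 7.8 buffer containing TCEP, EDTA, BSA and Tween-20.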

For assay [19], the target named is Glucocorticoid receptor (Homo sapiens) (UniProt P04150). As to the kind of experiment: GR-EFC Redistribution (AID 451; calls by dose curve; also: potency is read from the fitted curve at half-maximal effect). The settings on record: CHO-K1 GR-EFC translocation, beta-gal luminescence, 2 h. In short, it runs like this:
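Translocation of GR-ED fusion to nuclear EA restores b-gal, read by luminescence after 1 h room-temperature detection. Engineered CHO-K1 biosensor cells, 1,000/well, exposed 2 h at 37 C to titrations up to 46 uM final.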

The target of assay [20] is DNA dC->dU-editing enzyme APOBEC-3G (Homo sapiens) (UniProt Q9HC16). As to the kind of experiment: qHTS for inhibitors of Vif-A3G interactions: Validation (AID 588379). Also: 0% is about no effect. The settings on record: Vif-A3G protein interaction assay; series mostly up to 46.1 µM. The method in brief:
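HeLa cells stably expressing Vif and A3G-eYFP, 700 cells/well, incubated overnight at 37 deg C, then exposed to compound overnight at 37 deg C. Inhibition of Vif-mediated degradation read as increased yellow fluorescence (Ex 488/Em 500-530) by laser-scanning cytometry.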

[21] abbreviates: measured here: cell count channel max response.
The mark [22] stands for this setting: measured here: lipid channel max response.

Inconclusive results are not listed. The source made the active and inactive calls. Unless noted, calls follow the shape of the dose curve; as a rule, active = well fitted curve in the direction sought with a large enough effect; inconclusive = small, poorly fitted or top-dose-only effect, or another doubt; inactive = no such curve, though single readings can be large; an effect the other way counts as inactive or inconclusive. Bounds are passed on as bounds.

Consider four molecules from PubChem BioAssay (NCATS).

Glucocorticoid receptor (Homo sapiens), sequence (P04150 whole entry, looked up, the tested form may be a part): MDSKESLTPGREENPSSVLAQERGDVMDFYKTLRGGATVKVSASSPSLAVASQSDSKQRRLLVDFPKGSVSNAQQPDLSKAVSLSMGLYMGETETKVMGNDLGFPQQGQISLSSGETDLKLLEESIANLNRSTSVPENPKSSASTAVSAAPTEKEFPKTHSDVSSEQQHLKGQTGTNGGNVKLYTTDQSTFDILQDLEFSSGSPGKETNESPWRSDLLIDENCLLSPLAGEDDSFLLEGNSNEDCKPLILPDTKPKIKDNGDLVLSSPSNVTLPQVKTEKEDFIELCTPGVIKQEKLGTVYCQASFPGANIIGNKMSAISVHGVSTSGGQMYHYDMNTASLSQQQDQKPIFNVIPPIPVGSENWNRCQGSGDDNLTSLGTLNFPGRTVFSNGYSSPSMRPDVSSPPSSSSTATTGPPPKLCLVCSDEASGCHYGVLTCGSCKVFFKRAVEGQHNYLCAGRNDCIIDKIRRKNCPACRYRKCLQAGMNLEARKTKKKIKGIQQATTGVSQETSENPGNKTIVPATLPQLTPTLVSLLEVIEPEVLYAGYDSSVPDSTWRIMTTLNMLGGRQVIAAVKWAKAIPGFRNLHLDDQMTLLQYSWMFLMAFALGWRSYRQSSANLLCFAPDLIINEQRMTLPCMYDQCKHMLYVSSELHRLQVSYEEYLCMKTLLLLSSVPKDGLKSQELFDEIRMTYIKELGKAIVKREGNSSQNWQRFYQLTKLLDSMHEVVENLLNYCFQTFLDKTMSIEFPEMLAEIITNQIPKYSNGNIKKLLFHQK
3',5'-cyclic-AMP phosphodiesterase 4B (Homo sapiens), sequence (Q07343 whole entry, looked up): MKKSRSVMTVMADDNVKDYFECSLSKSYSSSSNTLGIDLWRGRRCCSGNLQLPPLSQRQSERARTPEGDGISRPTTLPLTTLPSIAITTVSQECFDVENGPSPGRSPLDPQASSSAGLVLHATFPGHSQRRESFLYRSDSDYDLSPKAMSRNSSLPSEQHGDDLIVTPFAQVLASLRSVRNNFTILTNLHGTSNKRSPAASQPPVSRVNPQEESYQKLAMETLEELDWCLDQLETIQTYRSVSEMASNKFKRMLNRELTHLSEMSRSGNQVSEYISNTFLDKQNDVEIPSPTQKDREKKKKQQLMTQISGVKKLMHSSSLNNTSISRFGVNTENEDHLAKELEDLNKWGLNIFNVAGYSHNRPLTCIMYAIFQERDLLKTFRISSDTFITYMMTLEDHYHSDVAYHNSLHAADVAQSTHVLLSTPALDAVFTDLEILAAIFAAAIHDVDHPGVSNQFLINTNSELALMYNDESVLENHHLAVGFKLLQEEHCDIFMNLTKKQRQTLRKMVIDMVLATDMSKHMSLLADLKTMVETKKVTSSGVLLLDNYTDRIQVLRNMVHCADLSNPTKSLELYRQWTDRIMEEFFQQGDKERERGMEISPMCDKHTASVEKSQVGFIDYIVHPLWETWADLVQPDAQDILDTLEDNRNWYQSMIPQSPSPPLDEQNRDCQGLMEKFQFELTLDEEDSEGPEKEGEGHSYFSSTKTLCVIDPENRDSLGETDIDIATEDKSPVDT
DNA dC->dU-editing enzyme APOBEC-3G (Homo sapiens), sequence (Q9HC16 whole entry, looked up): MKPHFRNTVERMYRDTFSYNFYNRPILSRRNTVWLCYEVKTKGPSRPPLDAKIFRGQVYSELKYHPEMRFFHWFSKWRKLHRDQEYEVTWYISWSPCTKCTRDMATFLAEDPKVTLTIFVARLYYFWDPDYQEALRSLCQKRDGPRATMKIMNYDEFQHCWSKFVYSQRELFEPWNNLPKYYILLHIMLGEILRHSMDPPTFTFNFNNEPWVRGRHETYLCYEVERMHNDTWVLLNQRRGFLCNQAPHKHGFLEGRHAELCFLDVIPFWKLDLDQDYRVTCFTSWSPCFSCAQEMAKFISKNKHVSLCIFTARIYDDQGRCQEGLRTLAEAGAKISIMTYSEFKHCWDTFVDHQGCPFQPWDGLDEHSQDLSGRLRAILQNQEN
Alpha-galactosidase A (Homo sapiens), sequence (P06280 whole entry, looked up): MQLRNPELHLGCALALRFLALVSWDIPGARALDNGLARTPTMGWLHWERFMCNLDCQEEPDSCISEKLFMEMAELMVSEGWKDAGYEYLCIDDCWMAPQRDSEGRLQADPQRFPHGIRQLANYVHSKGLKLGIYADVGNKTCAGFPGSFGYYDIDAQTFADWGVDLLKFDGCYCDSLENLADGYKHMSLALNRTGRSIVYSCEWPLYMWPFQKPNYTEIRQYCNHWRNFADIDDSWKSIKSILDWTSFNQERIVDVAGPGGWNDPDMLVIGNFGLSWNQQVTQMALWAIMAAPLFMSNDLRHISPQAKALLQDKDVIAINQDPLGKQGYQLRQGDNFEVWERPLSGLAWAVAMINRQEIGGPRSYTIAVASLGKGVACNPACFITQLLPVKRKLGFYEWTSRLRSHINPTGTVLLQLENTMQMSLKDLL
Muscarinic acetylcholine receptor M1 (Rattus norvegicus), sequence (P08482 whole entry, looked up): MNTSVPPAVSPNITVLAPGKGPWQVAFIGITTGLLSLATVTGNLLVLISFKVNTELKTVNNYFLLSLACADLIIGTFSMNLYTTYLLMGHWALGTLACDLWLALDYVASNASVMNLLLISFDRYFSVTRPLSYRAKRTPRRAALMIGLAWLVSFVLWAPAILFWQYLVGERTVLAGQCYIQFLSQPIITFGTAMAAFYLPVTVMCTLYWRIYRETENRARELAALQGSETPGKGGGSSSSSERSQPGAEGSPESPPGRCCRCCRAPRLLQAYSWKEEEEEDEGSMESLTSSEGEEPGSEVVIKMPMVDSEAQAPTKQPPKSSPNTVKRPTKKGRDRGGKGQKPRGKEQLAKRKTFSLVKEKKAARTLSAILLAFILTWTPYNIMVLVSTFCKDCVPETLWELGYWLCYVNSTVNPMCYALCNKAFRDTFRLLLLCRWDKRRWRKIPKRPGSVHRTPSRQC
Ubiquitin carboxyl-terminal hydrolase 1 (Homo sapiens), sequence (O94782 whole entry, looked up): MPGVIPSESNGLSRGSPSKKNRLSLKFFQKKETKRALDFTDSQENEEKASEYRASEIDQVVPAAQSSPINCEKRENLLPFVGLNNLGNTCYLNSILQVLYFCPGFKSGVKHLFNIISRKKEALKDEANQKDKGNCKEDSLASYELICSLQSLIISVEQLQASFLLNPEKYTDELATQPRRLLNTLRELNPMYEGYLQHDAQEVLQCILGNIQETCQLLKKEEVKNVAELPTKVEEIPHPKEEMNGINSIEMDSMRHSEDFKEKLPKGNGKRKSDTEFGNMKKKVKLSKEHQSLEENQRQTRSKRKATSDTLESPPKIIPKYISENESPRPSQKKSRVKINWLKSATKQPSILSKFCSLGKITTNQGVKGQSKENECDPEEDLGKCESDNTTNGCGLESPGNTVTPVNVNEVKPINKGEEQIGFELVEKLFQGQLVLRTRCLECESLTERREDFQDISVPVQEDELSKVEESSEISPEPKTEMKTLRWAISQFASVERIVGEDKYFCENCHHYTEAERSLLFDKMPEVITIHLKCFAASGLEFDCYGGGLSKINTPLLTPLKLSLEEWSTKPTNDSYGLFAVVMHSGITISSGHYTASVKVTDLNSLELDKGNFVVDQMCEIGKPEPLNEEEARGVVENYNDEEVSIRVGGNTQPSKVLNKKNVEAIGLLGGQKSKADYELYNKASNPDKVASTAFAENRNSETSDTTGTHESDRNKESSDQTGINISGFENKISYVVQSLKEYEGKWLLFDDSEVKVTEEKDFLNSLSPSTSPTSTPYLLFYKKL

`N[C@H](CP(=O)(O)O)C(=O)O`: the activity change, negative = inhibition in assay [1] was 5.18% (inactive); in assay [14], -5.82% (inactive). The result in assay [2], in [4], in assay [6], in assay [8], in assay [9] and in assay [10] was inactive. The result in assay [11], in assay [12] and in assay [13] was inactive. Also, the Potency in assay [3] is > 46 µM (inactive). Also, the Potency result in assay [5], in assay [7], in [15] and in assay [16] was “inactive” throughout. The max response in assay [14] (setting [21]) came to 12.7%; in [14] (setting [22]), 11.5%.

With `CNCCc1cnc[nH]1`, the Potency entry in assay [17], in assay [18], in [15] and in assay [16] was “inactive” in each case. Also, in [3], the Potency was > 46 µM (inactive). The activity change, negative = inhibition in assay [14] was 4.08% (inactive). In addition, the results for the max response in [14] (setting [21]) and in assay [14] (setting [22]) were -7.35% and -3.08%, respectively.

In the case of `C=C(C)CN1CC[C@@]23c4c5ccc(O)c4O[C@H]2c2[nH]c4ccccc4c2C[C@]3(O)[C@@H]1C5`, the Potency entry in assay [17], in assay [5], in assay [20], in [15] and in [16] was “inactive” in each case. Further, the Potency in assay [3] and in assay [19] was > 46 µM (inactive) in each case. Further, the molecule was called inactive in assay [4].

Take `CC(=O)N1CC[N+](C)(C)CC1`: the Potency in assay [3] and in [19] was > 46 µM (inactive) each time. In addition, the result in [4] was inactive. In addition, the Potency entry in [5], in [20], in assay [15] and in [16] was “inactive” throughout. The activity change, negative = inhibition in assay [14] was 2.08% (inactive). Also, the max response in assay [14] (setting [21]) was -4.3%; in [14] (setting [22]), -0.222%.
